Assay results as given in the supplement of paper PMC6555819.

What was measured:
Test in all cases: PBM binding z-score (relative to random genomic background probes); higher = stronger binding; sequences stand for … in GC…GCGATTGACAGCGTAGAATGAAGG
[1] = test system: FXR:RXRa (NR concentration 270 nM, RXRa partner concentration 90 nM)
Outline: (§1)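 For binding z-scores, the reference was random background probes on custom Agilent 4×180K protein-binding microarrays. These arrays were incubated 1 h with ligand-free nuclear receptor dimers in PBS pH 7.4, 2% milk, 0.02% Triton X-100, 1 mM DTT, 0.2 mg/mL BSA and 0.4 mg/ml salmon testes DNA. Fluorescence was scanned after antibody detection of each partner (one per run) and regression-normalized.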

[2] = test system: LXRa:RXRa (NR concentration 270 nM, RXRa partner concentration 90 nM)
Outline: as §1

[3] = test system: LXRa homodimer (NR concentration 270 nM)
Outline: as §1

[4] = test system: LXRb:RXRa (NR concentration 270 nM, RXRa partner concentration 90 nM)
Outline: as §1

[5] = test system: LXRb homodimer (NR concentration 270 nM)
Outline: as §1

[6] = test system: PPARa:RXRa (NR concentration 270 nM, RXRa partner concentration 90 nM)
Outline: as §1

[7] = test system: PPARg:RXRa (NR concentration 180 nM, RXRa partner concentration 90 nM)
Outline: as §1

[8] = test system: PPARg:RXRa 270nM:90nM, anti-RXR (NR concentration 270 nM, RXRa partner concentration 90 nM)
Outline: as §1

[9] = test system: PPARg:RXRa 30nM:10nM, anti-RXR (NR concentration 30 nM, RXRa partner concentration 10 nM)
Outline: as §1

[10] = test system: PPARg:RXRa 90nM:30nM, anti-RXR (NR concentration 90 nM, RXRa partner concentration 30 nM)
Outline: as §1

[11] = test system: PPARg:RXRa DBDmut IVT, anti-RXR (DBD mutation: RXRa K156A/R161A, NR concentration 270 nM, RXRa partner concentration 90 nM)
Outline: as §1

[12] = test system: PPARg:RXRa IVT, anti-PPARg (NR concentration 270 nM, RXRa partner concentration 90 nM)
Outline: as §1

[13] = test system: PPARg DBDmut:RXRa IVT, anti-PPARg (DBD mutation: PPARg1 K132A/R137A, NR concentration 270 nM, RXRa partner concentration 90 nM)
Outline: as §1

[14] = test system: PPARg DBDmut IVT, anti-PPARg (DBD mutation: PPARg1 K132A/R137A, NR concentration 270 nM)
Outline: as §1

[15] = test system: PPARg homodimer (NR concentration 180 nM)
Outline: as §1

[16] = test system: PXR:RXRa (NR concentration 270 nM, RXRa partner concentration 90 nM)
Outline: as §1

[17] = test system: PXR homodimer (NR concentration 270 nM)
Outline: as §1

[18] = test system: RARa:RXR (NR concentration 270 nM, RXRa partner concentration 90 nM)
Outline: as §1

[19] = test system: RARa homodimer (NR concentration 270 nM)
Outline: as §1

[20] = test system: RARb:RXRa (NR concentration 270 nM, RXRa partner concentration 90 nM)
Outline: as §1

Sequence	PBM binding z-score [1]	PBM binding z-score [2]	PBM binding z-score [3]	PBM binding z-score [4]	PBM binding z-score [5]	PBM binding z-score [6]	PBM binding z-score [7]	PBM binding z-score [8]	PBM binding z-score [9]	PBM binding z-score [10]	PBM binding z-score [11]	PBM binding z-score [12]	PBM binding z-score [13]	PBM binding z-score [14]	PBM binding z-score [15]	PBM binding z-score [16]	PBM binding z-score [17]	PBM binding z-score [18]	PBM binding z-score [19]	PBM binding z-score [20]
CCTTGGAGGACAGAAGGTCAGAGCTGTCCGCTTT	1.46	1.83	0.306	1.23	-0.609	2.23	0.715	2.34	0.178	1.81	0.658	1.17	-1.14	-2.25	1.98	1.69	0.0669	2.36	0.737	3.29
CCTCGGAGGACAACTGGAGGTCAGAGCTGCCAGA	1.53	3.1	5.05	1.94	-0.251	1.99	0.231	0.569	-0.723	0.0567	0.198	0.595	-1.19	-1.87	2.05	2.52	0.545	2.84	0.162	3.07
CGTCAAAGTTTAAGGTAACGTAACAGAAAGCAGC	0.503	0.447	-0.218	0.466	-0.063	0.794	0.72	1.11	0.465	0.749	-0.15	0.591	0.678	-0.068	0.325	0.369	0.0704	0.975	0.46	2.12
CCTACTGGGCCTTCAGGTCATTGATATCAACGTT	1.24	0.751	0.919	1.3	-0.3	1.93	0.682	1.85	0.024	1.09	2.17	2.64	0.207	0.0216	1.5	1.47	0.552	1.5	-0.361	1.7
GGAACGAGGGCATTCGAGTCGATAGCATGGCGAT	0.976	0.293	-0.802	-0.159	-0.384	1.15	0.824	0.495	-0.192	0.0537	2.96	2.19	-0.0559	-0.671	-0.141	1.5	0.546	0.428	-0.54	1.48
GCGACTGGGGCATCATCAGGTTACCATAACTTAA	0.261	0.0527	0.169	1.57	-0.509	1.46	1.1	0.894	-0.0999	0.381	4.15	3.3	-0.137	-0.42	0.121	0.266	-0.0234	1.05	-0.63	0.767
TCGAGTAGGGTAGGGGCATTCAGAATGGCGTCGA	0.264	0.12	0.0875	1.16	1.6	0.956	0.642	1.82	1.02	1.4	1.02	1.33	-0.123	1.32	0.484	0.566	0.395	0.405	0.0821	0.666
CAAACTCGGTCAAGGTCAAAGTCGGTTTGTGCCA	5.73	5.09	3.66	3.81	1.02	4.81	4.76	4.8	2.42	3.93	4.82	4.77	1.56	0.439	3.17	4.98	2.66	4.81	1.43	4.49
CCTGCTAGGTCAATGGTCACCTAAAGCAGCTCGC	3.09	2.46	0.104	1.86	-0.189	3.68	5.66	5.88	3.3	5.26	3.93	4.42	0.106	-0.848	1.21	1.24	-0.353	2.13	-0.122	3.96
TCTAGTTGGTCAAAGGTAACACACTCGAAATGCG	1.27	1.4	0.707	1.5	0.561	4	8.12	7.77	6.85	8.85	3.54	3.93	1.52	1.17	2.03	1.34	0.784	1.93	1.72	1.86
CGAACTAGGTCATCCAGTACAGTGAATACATTGA	4.18	2.86	0.599	2.59	0.209	4.82	7.93	6.36	4.02	5.81	8.25	8.35	2.09	1.3	1.76	2.09	1.66	2.26	0.426	3.78
ACTAGTCGGTCAGCTGAGGTCACACACAATTCGG	5.04	4.68	4.97	3.86	1.32	4.15	2.51	2.99	0.573	2	3.9	3.98	0.395	0.525	3.35	5.95	2.63	4.69	2.2	4.16
TCTTGTAGCTCAACAGGAGGTTAAGAAAGATCGA	-0.163	0.472	-0.218	0.222	-0.709	0.659	-0.365	0.868	2.01	1.4	0.679	-0.415	0.889	0.0315	-0.822	0.474	-0.26	0.724	-0.715	-0.0252
ATATGTAGGTTAGCTGGGATCATTCAGACTAGGC	0.641	0.823	0.0491	0.629	0.181	2.71	3.18	2.72	0.999	1.85	6.87	5.92	1.97	2.29	0.83	1.21	0.543	0.547	0.6	0.723
GATACAGGGTCAAGCCCAGAGTACGCGTATTGAT	7.02	4.26	-0.0405	3.88	-0.376	5.68	6.04	5.82	2.34	4.41	3.47	4.08	0.821	-0.0259	2.23	3.87	0.125	4.85	0.476	4.53
TCAGACAGGTGAAGGTATCTCAGGTACGCAGTCG	0.108	0.719	-0.00263	0.477	-0.0583	0.944	0.741	2.22	3.93	3.03	2.51	0.967	-0.232	0.111	0.602	0.375	0.13	0.509	0.153	1.08
AGAACGAGGGCACGCTCAGTTGATAGCAGAGTAG	0.582	0.413	-0.836	0.0167	-0.804	2.06	2.08	1.64	0.279	0.796	3.98	4.09	0.654	0.271	0.0615	0.642	0.028	0.591	-0.377	2.64
GCATGTAGATCAAGGTTAAGAAAGACTAAGCTAA	0.0428	0.684	-0.386	0.504	-0.805	1.47	1.33	2	0.418	1.55	1.08	0.797	-0.718	-0.329	-0.173	0.293	-0.179	0.536	-0.356	0.552
AGTCAACGTTCAGGACGAGGTAACGTAAAGCACG	-0.0969	-0.468	-0.628	-0.496	-0.581	-0.416	0.73	-0.278	-0.327	-0.0729	-0.667	-0.129	-0.279	-0.261	-0.431	-0.527	-0.514	0.104	-0.202	0.548
CCTAGCAGGCCAATCTGGGTCAGTCAAGGCTTGA	0.816	0.419	-0.663	0.0551	-1.41	1.97	0.228	0.88	-0.729	0.114	3.27	3.61	-0.788	-1.02	-0.0146	0.0599	-0.751	0.0549	-0.68	1.28
GCAACTGGGGCAAAGCAGGTTACCATAAGGTTGG	0.393	0.00585	-0.385	0.511	-0.769	2.06	2.61	2.77	0.156	1.77	5.89	5.52	0.219	-0.357	-0.0265	0.339	-0.607	0.838	-0.392	0.995
GTATATAGGTAATACAAGGTGAAAGTCCGATTGT	0.948	2.78	0.975	0.947	0.188	2.78	3.05	2.69	1.39	1.94	5.56	5.62	2.12	2.34	1.29	0.792	0.761	1.95	1.09	0.593
TAGCCTACGTCATTGGGCCAGTATAGTACGCATC	-0.593	-0.86	-0.485	-0.66	-0.257	-0.37	0.495	-0.589	-0.293	-0.205	-0.24	0.164	-0.121	-0.0205	-0.852	-0.757	-0.796	-0.734	-0.851	-0.413
ACTAGCAGGGCAAGGGTCACTCAAGATTAGTCCG	2.88	2.84	0.175	2.76	-0.693	4.79	8.91	7.48	7.19	7.64	2.1	4.69	-0.137	-0.877	1.91	3.4	-0.121	4.49	0.318	3.46
TCTTGTAGATCAAGAGGAGGTTAAGAAAGATCGA	0.338	0.95	-0.0702	0.725	-0.517	1.22	-0.0325	1.24	2.38	1.6	1.29	0.615	0.0065	0.335	0.153	0.769	-0.0434	1.09	0.139	0.364
AATAGCAGGCCAAGGGTCACTCAAGATTAGTCCG	2.6	3.25	0.455	2.65	-0.0727	4.75	8.33	7.83	6.83	8.23	2.14	4.27	0.158	-0.162	1.57	3.26	-0.222	4.09	0.758	3.54
